Test results: PubChem BioAssay AID1159580 (chemical genetic matrix, 2015)
Where “and” joins values, the source holds several entries; their conditions need not be identical. Identical values can stand only once. About 2,000 (36%) of roughly 5,500 compounds were called active. Not shown: some 18% with an inconclusive outcome. Rule as the data show it: active = normalized growth mostly below about 0.91 (no sharp cut-off); inconclusive = no clear call, values can overlap the other calls; inactive = mostly above about 0.92. The list shows a part of the results.

Assay: chemical genetic growth profiling, strain panel (AID 1159580);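 also: tested at 20 µM; growth read once vehicle control cultures reached saturation at 30 °C; 1 = growth at the plate median or of vehicle wells; lower values mean less growth of the strain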
Conditions: growth OD

Measured: normalized growth

CC(C)(C)NCC(O)c1ccccc1Cl (stereo unspecified)
inactive: S. cerevisiae deletion strains, locus YJR075W, strain HOC1, hits give low values 1.01 and 1.04 | S. cerevisiae deletion strains, locus YKL009W, strain mrt4, hits give low values 0.96 | S. cerevisiae deletion strains, locus YKL068W, hits give low values 0.991 | S. cerevisiae deletion strains, locus YKL085W, strain MDH1 (second series), hits give low values 0.983 | S. cerevisiae deletion strains, locus YKL085W, strain MDH1, hits give low values 0.983 | S. cerevisiae deletion strains, locus YKL160W, strain elf1, hits give low values 1.02 | S. cerevisiae deletion strains, locus YKL190W, strain CNB1, hits give low values 0.995 | S. cerevisiae deletion strains, locus YKR001C, strain vps1, hits give low values 0.976 | S. cerevisiae deletion strains, locus YKR026C, strain gcn3, hits give low values 0.994 | S. cerevisiae deletion strains, locus YKR091W, strain srl3, hits give low values 0.997 | S. cerevisiae deletion strains, locus YLL001W, strain dnm1, hits give low values 1 | S. cerevisiae deletion strains, locus YLL026W, hits give low values 0.983 | S. cerevisiae deletion strains, locus YLL041C, strain sdh2, hits give low values 0.997 | S. cerevisiae deletion strains, locus YLR027C, strain aat2, hits give low values 0.992 | S. cerevisiae deletion strains, locus YLR039C, strain RIC1, hits give low values 0.923 | S. cerevisiae deletion strains, locus YLR058C, strain SHM2, hits give low values 0.975 | S. cerevisiae deletion strains, locus YLR102C, strain apc9, hits give low values 0.986 | S. cerevisiae deletion strains, locus YLR113W, strain HOG1, hits give low values 1.01 | S. cerevisiae deletion strains, locus YLR221C, strain rsa3, hits give low values 1.01 | S. cerevisiae deletion strains, locus YLR258W, strain gsy2, hits give low values 0.974 | S. cerevisiae deletion strains, locus YLR262C, strain YPT6 (second series), hits give low values 0.997 | S. cerevisiae deletion strains, locus YLR262C, strain YPT6, hits give low values 0.887 | S. cerevisiae deletion strains, locus YLR268W, strain sec22, hits give low values 1.09 | S. cerevisiae deletion strains, locus YLR320W, strain mms22, hits give low values 0.981 | S. cerevisiae deletion strains, locus YLR330W, strain CHS5, hits give low values 0.992 | S. cerevisiae deletion strains, locus YLR342W, strain FKS1 (second series), hits give low values 0.967 | S. cerevisiae deletion strains, locus YLR342W, strain FKS1, hits give low values 0.999 | S. cerevisiae deletion strains, locus YLR357W, strain rsc2, hits give low values 0.982 | S. cerevisiae deletion strains, locus YLR370C, strain arc18, hits give low values 0.997 | S. cerevisiae deletion strains, locus YLR371W, strain rom2, hits give low values 0.982 | S. cerevisiae deletion strains, locus YLR384C, strain iki3, hits give low values 0.989 | S. cerevisiae deletion strains, locus YLR418C, strain cdc73, hits give low values 0.993 | S. cerevisiae deletion strains, locus YML016C, strain PPZ1, hits give low values 0.99 | S. cerevisiae deletion strains, locus YML032C, strain rad52, hits give low values 1.02 | S. cerevisiae deletion strains, locus YML120C, strain ndi1, hits give low values 1.01 | S. cerevisiae deletion strains, locus YML124C, strain tub3, hits give low values 0.984 | S. cerevisiae deletion strains, locus YMR058W, strain fet3, hits give low values 0.997 | S. cerevisiae deletion strains, locus YMR078C, strain ctf18, hits give low values 0.982 | S. cerevisiae deletion strains, locus YMR125W, strain sto1, hits give low values 0.962 | S. cerevisiae deletion strains, locus YMR129W, hits give low values 0.967 | S. cerevisiae deletion strains, locus YMR205C, strain PFK2, hits give low values 0.951 | S. cerevisiae deletion strains, locus YMR223W, strain ubp8, hits give low values 0.96 | S. cerevisiae deletion strains, locus YMR231W, strain pep5, hits give low values 0.998 | S. cerevisiae deletion strains, locus YMR263W, strain SAP30, hits give low values 0.993 and 0.995 | S. cerevisiae deletion strains, locus YMR307W, strain GAS1, hits give low values 0.994 and 0.992 | S. cerevisiae deletion strains, locus YNL067W, strain RPL9B, hits give low values 1.02 | S. cerevisiae deletion strains, locus YNL071W, strain lat1, hits give low values 1 | S. cerevisiae deletion strains, locus YNL128W, strain TEP1, hits give low values 0.962 | S. cerevisiae deletion strains, locus YNL153C, strain GIM3, hits give low values 1.01 | S. cerevisiae deletion strains, locus YNL175C, strain NOP13, hits give low values 1.02 | S. cerevisiae deletion strains, locus YNL183C, strain NPR1, hits give low values 0.939 | S. cerevisiae deletion strains, locus YNL197C, strain WHI3, hits give low values 0.981 | S. cerevisiae deletion strains, locus YNL209W, strain ssb2, hits give low values 1 | S. cerevisiae deletion strains, locus YNL224C, strain SQS1, hits give low values 1.01 | S. cerevisiae deletion strains, locus YNL233W, strain BNI4, hits give low values 1.02 | S. cerevisiae deletion strains, locus YNL248C, strain rpa49, hits give low values 1.02 | S. cerevisiae deletion strains, locus YNL250W, strain rad50, hits give low values 0.976 | S. cerevisiae deletion strains, locus YNL271C, strain bni1, hits give low values 0.987 | S. cerevisiae deletion strains, locus YNL298W, strain CLA4, hits give low values 0.975 | S. cerevisiae deletion strains, locus YNL307C, strain MCK1, hits give low values 0.992 | S. cerevisiae deletion strains, locus YNL322C, strain KRE1 (second series), hits give low values 0.989 | S. cerevisiae deletion strains, locus YNL322C, strain KRE1, hits give low values 0.996 and 1 | S. cerevisiae deletion strains, locus YNR049C, strain mso1, hits give low values 0.994 | S. cerevisiae deletion strains, locus YNR052C, strain pop2, hits give low values 0.985 | S. cerevisiae deletion strains, locus YOL006C, strain TOP1, hits give low values 1.03 | S. cerevisiae deletion strains, locus YOL012C, strain htz1 0.982 | S. cerevisiae deletion strains, locus YOL147C, strain pex11, hits give low values 0.992 | S. cerevisiae deletion strains, locus YOR001W, strain rrp6, hits give low values 0.996 | S. cerevisiae deletion strains, locus YOR061W, strain CKA2, hits give low values 0.969 | S. cerevisiae deletion strains, locus YOR069W, strain VPS5, hits give low values 0.991 | S. cerevisiae deletion strains, locus YOR070C, strain gyp1, hits give low values 0.992 | S. cerevisiae deletion strains, locus YOR080W, strain dia2, hits give low values 0.974 | S. cerevisiae deletion strains, locus YOR083W, strain WHI5 (second series), hits give low values 1.02 | S. cerevisiae deletion strains, locus YOR083W, strain WHI5, hits give low values 1.01 | S. cerevisiae deletion strains, locus YOR106W, strain vam3, hits give low values 1.01 | S. cerevisiae deletion strains, locus YOR136W, strain idh2, hits give low values 0.983 | S. cerevisiae deletion strains, locus YOR144C, strain elg1, hits give low values 0.996 | S. cerevisiae deletion strains, locus YOR184W, strain ser1, hits give low values 0.98 | S. cerevisiae deletion strains, locus YOR231W, strain MKK1, hits give low values 0.99 | S. cerevisiae deletion strains, locus YOR265W, strain rbl2, hits give low values 0.99 | S. cerevisiae deletion strains, locus YOR270C, strain vph1, hits give low values 1.05 | S. cerevisiae deletion strains, locus YOR290C, strain snf2, hits give low values 0.956 | S. cerevisiae deletion strains, locus YOR316C, strain cot1, hits give low values 0.995 | S. cerevisiae deletion strains, locus YPL051W, strain arl3, hits give low values 0.999 | S. cerevisiae deletion strains, locus YPL055C, strain LGE1, hits give low values 0.989 and 1 | S. cerevisiae deletion strains, locus YPL078C, strain atp4, hits give low values 1.01 | S. cerevisiae deletion strains, locus YPL106C, strain sse1, hits give low values 0.944 | S. cerevisiae deletion strains, locus YPL240C, strain hsp82, hits give low values 0.994 | S. cerevisiae deletion strains, locus YPL241C, strain CIN2, hits give low values 0.984 and 1 | S. cerevisiae deletion strains, locus YPL256C, strain CLN2, hits give low values 0.984 | S. cerevisiae deletion strains, locus YPR119W, strain clb2, hits give low values 0.987 | S. cerevisiae deletion strains, locus YPR141C, strain kar3, hits give low values 0.982 | S. cerevisiae deletion strains, locus YPR163C, strain tif3, hits give low values 0.981 | S. cerevisiae deletion strains, locus YPR167C, strain met16, hits give low values 0.993 | S. cerevisiae deletion strains, strain wtn01, hits give low values 1.01 | S. cerevisiae strains, strain wild type, hits give low values 0.988
